JMJD2E inh: blocks human JMJD2E demethylase activity; B2RXH2; JMJD2E catalytic domain, FDH-coupled NADH fluorescence (FDH is formaldehyde dehydrogenase); Potency, µM (doses to about 57.1 µM), for the others: top-dose activity change, negative = inhibition, most hits filed as inhibitors; 1.6% of 230,000 active; AID 2147; active means well fitted inhibition curve with a large enough effect, not every such curve was filed as active; inconclusive means small, poorly fitted or top-dose-only effect, or another doubt; inactive means no such curve, though single readings can be large or run the other way;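 further: potency means the concentration at half of the fitted maximal effect; 0% = wells with enzyme and -100% = buffer wells without enzyme; nearly all actives have a fitted effect of over 50% in size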
Target sequence (B2RXH2 1-337 limits assumed): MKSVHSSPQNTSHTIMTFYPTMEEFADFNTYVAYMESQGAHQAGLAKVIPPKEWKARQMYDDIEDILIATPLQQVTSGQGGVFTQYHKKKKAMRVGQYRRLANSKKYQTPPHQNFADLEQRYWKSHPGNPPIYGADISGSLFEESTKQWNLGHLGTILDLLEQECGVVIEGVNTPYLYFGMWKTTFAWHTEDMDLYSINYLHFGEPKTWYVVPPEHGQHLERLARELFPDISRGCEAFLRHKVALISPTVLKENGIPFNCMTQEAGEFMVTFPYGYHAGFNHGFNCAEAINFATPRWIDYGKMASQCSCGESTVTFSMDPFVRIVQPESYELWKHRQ
NPSR antagonist: neuropeptide S receptor (human) antagonism, cAMP; Q6W5P4; CHO-NPSR cells, cAMP TR-FRET, antagonist mode; Potency, µM (titrated, usually from 38.3 µM), for the others: top-dose activity change, negative = inhibition, hits mostly inhibitors; 1% of 220,000 active; AID 1461; further: potency means the concentration at half of the fitted maximal effect; nearly all actives have a fitted effect of over 50% in size
Target sequence (Q6W5P4 whole entry, looked up): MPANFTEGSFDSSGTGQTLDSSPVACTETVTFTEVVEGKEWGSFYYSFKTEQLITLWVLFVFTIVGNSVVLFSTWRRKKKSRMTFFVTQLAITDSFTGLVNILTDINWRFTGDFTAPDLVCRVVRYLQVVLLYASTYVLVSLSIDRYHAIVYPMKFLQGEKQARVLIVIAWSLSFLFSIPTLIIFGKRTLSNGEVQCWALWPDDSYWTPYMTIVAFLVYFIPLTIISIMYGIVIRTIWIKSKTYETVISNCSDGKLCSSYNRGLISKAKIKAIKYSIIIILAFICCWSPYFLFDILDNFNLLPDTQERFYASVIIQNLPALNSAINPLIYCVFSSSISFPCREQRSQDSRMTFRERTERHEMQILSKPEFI
FBPA coupling cs: inhibits coupling enzyme system, counter-screen for aldolase hits; coupling enzyme system counterscreen, AmpLite Red fluorescence; activity change, negative = inhibition, % at 58.2 µM, hits read low; 0.67% of 290,000 active; in the data active means activity change below about -30%
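Activity here indicates interference with the coupling reaction, not aldolase inhibition. Compounds at 57.5 uM final met coupling enzymes for 10 min at RT; substrate and AmpLite Red detection followed, with a 525/598 nm fluorescence read after 20 min.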
Sfp inh: inhibitors of Bacillus subtilis Sfp phosphopantetheinyl transferase | Q9F4F7 | Biochemical Sfp PPTase activity, qHTS | Potency, µM, inactives show largest response in the series, negative = inhibition, most hits filed as inhibitors | 3.5% of 310,000 active | AID 1490;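 further: the enzyme is Sfp with the accession as filed and its product quenches rhodamine fluorescence; potency means the concentration at half of the fitted maximal effect; 0% = enzyme reaction without inhibitor and -100% = no enzyme wells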
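Step 1, compound plus 15 nM Sfp-PPTase, 15 min, room temperature. Step 2, add rhodamine-CoA (5 uM) and BHQ-2-YbbR (12.5 uM). Step 3, read 525/598 nm fluorescence at 0 and 30 min.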
GoLoco inh red: blocks human Gai1 binding to RGS12 GoLoco peptide, red readout | 0.44% of 230,000 active | Gai1:RGS12 GoLoco peptide FP, rhodamine, 10 min | P63096 | Potency, µM (doses to about 61.6 µM), inactives show at the top dose activity, negative = inhibition, actives largely listed as inhibitors; active means well fitted inhibition curve with a large enough effect, not every such curve was filed as active; inactive means no such curve, though single readings can be large or run the other way; further: potency means the concentration at half of the fitted maximal effect; nearly all actives have a fitted effect of over 30% in size
ALDH1A1 inh: inhibitors of human aldehyde dehydrogenase 1A1; 7.3% of 220,000 active; AID 1030; P00352; Potency, µM (doses to about 75.3 µM), for inactives: top-dose activity, negative = inhibition, actives largely listed as inhibitors; Purified ALDH1A1, NADH fluorescence, propionaldehyde substrate; active means well fitted inhibition curve with a large enough effect, not every such curve was filed as active; inconclusive means small, poorly fitted or top-dose-only effect, or another doubt; inactive means no such curve, though single readings can be large or run the other way;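 further: potency means the concentration at half of the fitted maximal effect; plate controls were no enzyme wells and a reference inhibitor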
* marks the source's active call; other numbers are inactive results; ? = inconclusive; · = no result given; [ ] = dose if it differs, or a comment. Only some compounds are listed: those with a hit (about 8.5% of all), similar ones and a draw of the others. Unless noted, the call rests on the fitted dose curve; in most records, active means well fitted curve in the direction sought with a large enough effect; inconclusive means small, poorly fitted or top-dose-only effect, or another doubt; inactive means no such curve, though single readings can be large; an effect the other way counts as inactive or inconclusive. Unless noted, on the % scale 0 is the no-effect control and ±100 the full control effect.

SMILES | JMJD2E inh | NPSR antagonist | FBPA coupling cs | Sfp inh | GoLoco inh red | ALDH1A1 inh
CC(=O)Nc1ccc(-c2csc(N/N=C\c3ccncc3)n2)cc1 | -20.9% | -4.8% | -1.6 | 20µM* | -9.6% | ·
Cc1cc(NC(=O)c2cc(C)on2)no1 | 0.1% | 10.0%[46.1 µM] | 1.7 | 5.8% | 10.2% | -0.8%
Nc1cc(=O)[nH]c2nnc(SCC(=O)Nc3cccc4ccccc34)n12 | · | · | 2.0 | 14.2% | · | ·
CC1=C(C(=O)Nc2ccccc2)C2(CCCCC2)C(C#N)=C(S)N1 | -3.5% | -18.0%[46.1 µM] | -0.4 | 31.6µM* | 5.4% | 20µM*
CCc1ccc(NC(=S)Nc2cc(C(=O)O)ccc2N2CC3CC(C2)c2cccc(=O)n2C3)cc1 (stereo not given) | ? | 2.9% | 1.7 | 56.2µM* | -4.0% | 17.8µM*
O=C(CCCC(=O)N1CCc2ccccc21)N1CCc2ccccc21 | -0.8% | 0.1%[46.1 µM] | 1.3 | 8.7% | 5.1% | 9.7%
Cc1cccc(-n2c(C)cc(/C=C3\C(=N)N4N=C(CC(C)C)SC4=NC3=O)c2C)c1 | ? | -33.2% | -2.9 | 7.6% | 5.7% | ?
O=C(OC1CCOC1=O)c1ccc(N2CCCC2)c([N+](=O)[O-])c1 (stereo not given) | -16.2% | 11.3% | 2.3 | 1.1% | 6.3% | 14.1µM*
CCOC(=O)C1=C(CC)Nc2ccccc2N=C1NC(=O)c1ccc(S(=O)(=O)N(C)C)cc1 | ? | -7.8%[46.1 µM] | -2.5 | 11.1% | 15.1% | ?
Cc1ccc(C(=O)CN2C(=O)c3ccccc3S2(=O)=O)cc1 | -5.4% | -3.6% | 1.0 | 19.7% | 3.0% | -5.7%
O=C(CSc1nnc2n(C3CCCC3)c(=O)c3ccccc3n12)N1CCCCCC1 | 6.3% | -17.4%[46.1 µM] | 4.0 | 9.9% | 8.2% | ?
Cc1nn(Cc2ccccc2)c(Cl)c1/C=C1\NC(=S)NC1=O | ? | -7.5% | 2.2 | 39.8µM* | 10.5% | ?
CCOC(=O)N/N=C1/C[C@@H](O)[C@@H](O)[C@@H]2[C@@H]3C(=O)N([C@@H](C)c4ccccc4)C(=O)[C@H]3CC[C@@H]12 | · | · | -2.0 | -5.5% | · | 12.1%[13.5 µM]
Cn1cccc1Cc1nnc(SCC(=O)NCc2ccco2)n1-c1ccc(F)cc1 | ? | 1.1%[46.1 µM] | 0.0 | -19.7% | 10.5% | 12.6µM*
Cc1cc(N=Cc2c(O)n(-c3ccc(C)c(C)c3)c(=O)c3ccccc23)no1 | ? | -30.2% | 2.7 | -14.7% | 1.6% | 12.2%
Cc1ccc2c(c1)C(CCN)C(=O)N2Cc1ccccc1 (stereo not given) | 16.9% | 1.8%[46.1 µM] | -8.4 | -25.8% | 6.7% | 31.6µM*
CCCn1c(SCC(=O)c2ccc3c(c2)OCCO3)n[nH]c1=O | -2.8% | -3.0% | 0.3 | -18.9% | 8.8% | ?
CCOc1ccc(C(=O)CCC(=O)N(CC)CC(=O)NCc2ccc(Cl)cc2)cc1 | · | · | · | 10.5% | · | ·
CC(NC(=O)CCSc1nc(-c2ccc3c(c2)OCO3)cc(C(F)(F)F)n1)c1ccccc1 (stereo not given) | ? | ? | 4.4 | ? | 11.9% | ?
CCN(CC)c1ccc(/C=C2\C(=O)N(c3nnc(C)c(=O)[nH]3)N=C2C)cc1 | ? | ? | -7.9 | 10µM* | 206.4% | ·
COc1ccccc1C(=O)Nc1nnc(S(=O)(=O)N(C)Cc2ccccc2)s1 | · | · | · | 12.7% | · | ·
CCOC(=O)c1[nH]c2c(c1-c1ccccc1)C(=O)CC(c1ccc(OC)c(OC)c1)C2 (stereo not given) | -13.0% | -11.4% | 0.7 | -0.9% | 2.9% | 12.6µM*
COc1ccc(C(=O)NCCN2CCOCC2)c(OC)c1 | -1.2% | 19.8% | 1.3 | 15.7% | 11.2% | 5.9%
CCn1c(-c2cc3c(C(F)(F)F)nn(C)c3s2)n[nH]c1=S | ? | -11.1%[46.1 µM] | 5.5 | 70.8µM* | 0.9% | ?
CCCC(=O)Nc1nc2c(s1)COc1ccccc1-2 | · | · | -5.2 | -0.1% | · | ·
SMILES | JMJD2E inh | NPSR antagonist | FBPA coupling cs | Sfp inh | GoLoco inh red | ALDH1A1 inh
CCCCNC(=S)N(C)N=C1CCC(c2ccccc2)CC1 (stereo not given) | -2.7% | -56.0% | 0.6 | 12.9% | 4.5% | 0.631µM*
CCOc1ccc(NCc2nnc(SCc3ccccc3Cl)n2-c2ccccc2)cc1 | -6.0% | ? | 3.8 | 14.6% | 1.7% | 12.6µM*
O=C(CC(=O)c1ccncc1)c1ccccc1 | · | · | · | · | 7.7%[14.2 µM] | 3.55µM*
CCCN1CCC(=O)N(C(CSc2ccc(OC)cc2)c2ccccc2)CC1 (stereo not given) | · | · | -0.8 | -12.6% | · | ·
CCN(CC)S(=O)(=O)c1cccc2cccnc12 | 10.8% | -3.8%[46.1 µM] | -3.8 | 20.6% | 2.5% | 15.8%
Cc1ccccc1-n1c(C)nnc1SCc1cc(=O)oc2ccc3ccccc3c12 | ? | -23.8% | 2.1 | 79.4µM* | 6.0% | ?
COc1ccc(NCc2nnc(SCC(=O)c3ccc(OC)cc3)n2C)cc1 | -22.4% | 1.7%[46.1 µM] | -1.8 | -8.5% | -24.5% | 6.31µM*
O=C(COc1ccc(S(=O)(=O)N2CCCC2)cc1)N1CCCC1 | · | · | 1.0 | 14.4% | · | ·
CCOC(=O)/C(C#N)=C1\C(=O)N(Cc2ccccc2)c2ccccc21 | 2.1% | ? | -26.0 | 35.5µM* | -6.5% | ·
Cc1coc2c1c(C)cc1oc(=O)c(CC(=O)N[C@@H](CC(C)C)C(=O)O)c(C)c12 | · | · | 3.4 | 1.9% | · | ·
CCCCCCCCCCCCCCCCOC[C@H](COP(=O)([O-])OCC[N+](C)(C)C)OC(=O)CCCCCCCC(=O)O | · | · | 18.2 | -18.5% | · | ·
S=C(Nc1ccc2c(c1)OCO2)Nc1ccccc1Cl | -0.3% | -10.9% | 1.0 | 17.8µM* | 14.4% | ?
COc1cc(C(=S)N2CCCCC2)ccc1OCC(=O)N1CCCC1 | 3.9% | 3.4%[46.1 µM] | 1.1 | -0.5% | 7.4% | 22.4µM*
COc1ccc(OC)c(NC(=O)NC2CCCc3ccccc32)c1 (stereo not given) | · | · | -1.9 | 33.0% | · | ·
CC(=O)c1c(C)[nH]c(C(=O)CN2C(=O)NC(C)(c3ccc(C)cc3)C2=O)c1C (stereo not given) | 0.9% | 1.1% | -1.2 | 6.7% | -2.1% | 2.3%
CCN(CC)S(=O)(=O)N1CCC(C(=O)NCCN2CCOCC2)CC1 | -5.7% | 5.1%[46.1 µM] | -10.4 | -3.2% | 7.6% | 10µM*
COc1ccc(C(=O)NC(=S)N2CCC(C)CC2)cc1Br | · | · | · | 10.2% | · | ·
Oc1ccccc1C=Nc1cccc2ccccc12 | · | · | -1.6 | 0.9% | · | ·
O=C(c1cc2nc(-c3ccc(F)cc3)cc(C(F)(F)F)n2n1)N1CCCCC1c1cccnc1 (stereo not given) | ? | -44.3% | -0.2 | -16.5% | -2.2% | 14.1µM*
CCCc1ccc(OCC(O)CN2CCN(c3ccccn3)CC2)cc1 (stereo not given) | · | · | · | 11.9% | · | ·
O=C(NCc1ccc(F)cc1)C(c1ccccc1)c1ccccc1 | · | · | 5.1 | 10.1% | · | ·

Bioassay records (PubChem)
